Assay results taken from ChEMBL document CHEMBL1961873, “Compounds: GSK PKIS; Assays: Nanosyn kinase panel” (2012).

Columns and labels:
[1] = target: T1, Inhibitor of nuclear factor kappa-B kinase subunit epsilon (Homo sapiens) (UniProt Q14164); settings: at 1 µM;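 also: reported values are averaged percent inhibition figures against human IKKε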
T1 sequence (whole entry): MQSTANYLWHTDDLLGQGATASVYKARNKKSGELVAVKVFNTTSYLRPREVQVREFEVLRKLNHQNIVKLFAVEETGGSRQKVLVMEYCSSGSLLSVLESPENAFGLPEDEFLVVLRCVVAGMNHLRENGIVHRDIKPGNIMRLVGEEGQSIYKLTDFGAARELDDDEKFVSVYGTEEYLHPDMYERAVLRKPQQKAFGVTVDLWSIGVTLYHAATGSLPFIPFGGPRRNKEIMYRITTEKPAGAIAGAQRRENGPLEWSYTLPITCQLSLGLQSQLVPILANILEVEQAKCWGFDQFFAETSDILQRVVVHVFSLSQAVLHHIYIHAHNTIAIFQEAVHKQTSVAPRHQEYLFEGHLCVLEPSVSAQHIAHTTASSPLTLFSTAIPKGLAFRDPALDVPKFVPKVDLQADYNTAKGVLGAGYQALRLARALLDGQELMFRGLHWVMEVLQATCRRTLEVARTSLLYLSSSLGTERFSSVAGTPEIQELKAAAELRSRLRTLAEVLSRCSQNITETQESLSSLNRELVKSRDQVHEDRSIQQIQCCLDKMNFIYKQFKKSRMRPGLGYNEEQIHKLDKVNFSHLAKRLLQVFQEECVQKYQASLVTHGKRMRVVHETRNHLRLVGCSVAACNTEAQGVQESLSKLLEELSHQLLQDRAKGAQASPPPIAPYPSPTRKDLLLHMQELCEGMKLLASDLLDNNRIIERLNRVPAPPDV

[2] = target: T2, Serine/threonine-protein kinase Nek1 (Homo sapiens) (UniProt Q96PY6); settings: at 0.1 µM
T2 sequence (whole entry): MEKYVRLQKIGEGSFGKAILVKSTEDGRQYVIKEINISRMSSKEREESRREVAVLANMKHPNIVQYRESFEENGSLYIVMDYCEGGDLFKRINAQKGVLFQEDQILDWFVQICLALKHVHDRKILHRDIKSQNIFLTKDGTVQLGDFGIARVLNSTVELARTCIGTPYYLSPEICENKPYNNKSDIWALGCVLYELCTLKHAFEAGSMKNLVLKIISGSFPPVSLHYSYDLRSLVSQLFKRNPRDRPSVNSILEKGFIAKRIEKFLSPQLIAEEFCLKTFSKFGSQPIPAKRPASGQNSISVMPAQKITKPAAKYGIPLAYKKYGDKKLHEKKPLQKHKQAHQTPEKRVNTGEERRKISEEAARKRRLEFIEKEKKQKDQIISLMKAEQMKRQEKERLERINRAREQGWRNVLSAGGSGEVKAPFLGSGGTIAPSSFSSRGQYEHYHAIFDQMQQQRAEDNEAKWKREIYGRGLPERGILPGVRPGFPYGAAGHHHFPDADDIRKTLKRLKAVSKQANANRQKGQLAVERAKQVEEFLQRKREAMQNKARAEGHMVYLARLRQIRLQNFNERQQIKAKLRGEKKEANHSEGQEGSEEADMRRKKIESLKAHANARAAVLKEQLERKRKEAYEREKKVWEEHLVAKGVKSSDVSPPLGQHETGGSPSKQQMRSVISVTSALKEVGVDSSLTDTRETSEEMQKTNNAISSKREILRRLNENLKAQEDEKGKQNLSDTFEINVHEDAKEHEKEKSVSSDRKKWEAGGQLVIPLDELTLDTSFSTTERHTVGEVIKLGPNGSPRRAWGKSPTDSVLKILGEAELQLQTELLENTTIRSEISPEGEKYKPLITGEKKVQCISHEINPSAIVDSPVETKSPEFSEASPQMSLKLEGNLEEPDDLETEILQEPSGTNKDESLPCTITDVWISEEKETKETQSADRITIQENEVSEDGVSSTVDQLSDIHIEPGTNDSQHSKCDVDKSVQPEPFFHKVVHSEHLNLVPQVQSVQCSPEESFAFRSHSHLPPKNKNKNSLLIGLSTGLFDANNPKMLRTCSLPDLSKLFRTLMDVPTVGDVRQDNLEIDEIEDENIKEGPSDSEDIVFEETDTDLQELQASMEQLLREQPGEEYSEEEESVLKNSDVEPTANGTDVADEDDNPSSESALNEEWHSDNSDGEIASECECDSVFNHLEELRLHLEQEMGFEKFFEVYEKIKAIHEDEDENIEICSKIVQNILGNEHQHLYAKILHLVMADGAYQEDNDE

[3] = target: T2, Serine/threonine-protein kinase Nek1 (Homo sapiens); settings: at 1 µM
[4] = target: T3, Serine/threonine-protein kinase Nek2 (Homo sapiens) (UniProt P51955); settings: at 0.1 µM
T3 sequence (whole entry): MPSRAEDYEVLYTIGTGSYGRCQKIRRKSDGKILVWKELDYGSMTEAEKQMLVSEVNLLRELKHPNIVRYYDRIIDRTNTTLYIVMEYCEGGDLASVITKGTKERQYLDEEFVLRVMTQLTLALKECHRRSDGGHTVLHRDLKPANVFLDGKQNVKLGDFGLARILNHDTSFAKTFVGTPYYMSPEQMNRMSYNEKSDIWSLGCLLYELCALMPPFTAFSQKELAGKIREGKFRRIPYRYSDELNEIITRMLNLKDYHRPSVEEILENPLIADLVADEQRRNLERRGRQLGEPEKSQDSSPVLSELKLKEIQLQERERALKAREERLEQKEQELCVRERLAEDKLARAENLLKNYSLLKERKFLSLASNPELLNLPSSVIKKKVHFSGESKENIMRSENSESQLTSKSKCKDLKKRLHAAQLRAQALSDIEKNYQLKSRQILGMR

[5] = target: T3, Serine/threonine-protein kinase Nek2 (Homo sapiens); settings: at 1 µM
[6] = target: Serine/threonine-protein kinase Nek6 (Homo sapiens) (UniProt Q9HC98); settings: at 0.1 µM
Serine/threonine-protein kinase Nek6 (Homo sapiens), sequence (Q9HC98 whole entry): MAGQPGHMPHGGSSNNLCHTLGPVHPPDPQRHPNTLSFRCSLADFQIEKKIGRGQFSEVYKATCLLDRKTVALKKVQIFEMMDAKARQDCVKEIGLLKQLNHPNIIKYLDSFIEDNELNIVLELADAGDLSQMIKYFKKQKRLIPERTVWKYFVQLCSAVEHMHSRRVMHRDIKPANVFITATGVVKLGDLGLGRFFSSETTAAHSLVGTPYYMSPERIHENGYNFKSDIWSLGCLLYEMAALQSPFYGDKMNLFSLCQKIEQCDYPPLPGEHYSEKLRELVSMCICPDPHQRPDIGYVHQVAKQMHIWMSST

[7] = target: Serine/threonine-protein kinase Nek6 (Homo sapiens) (UniProt Q9HC98); settings: at 1 µM
[8] = target: Serine/threonine-protein kinase Nek7 (Homo sapiens) (UniProt Q8TDX7); settings: at 0.1 µM
Serine/threonine-protein kinase Nek7 (Homo sapiens), sequence (Q8TDX7 whole entry, looked up): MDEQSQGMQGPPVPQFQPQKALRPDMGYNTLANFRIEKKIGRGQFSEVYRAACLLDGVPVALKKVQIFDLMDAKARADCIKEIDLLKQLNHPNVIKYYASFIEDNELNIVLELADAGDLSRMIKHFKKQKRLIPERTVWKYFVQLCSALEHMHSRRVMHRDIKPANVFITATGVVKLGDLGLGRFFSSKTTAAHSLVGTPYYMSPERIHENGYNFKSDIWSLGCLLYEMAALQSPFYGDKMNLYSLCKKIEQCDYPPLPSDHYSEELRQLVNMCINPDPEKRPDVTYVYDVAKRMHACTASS

[9] = target: Serine/threonine-protein kinase Nek7 (Homo sapiens) (UniProt Q8TDX7); settings: at 1 µM
[10] = target: T4, Serine/threonine-protein kinase Nek9 (Homo sapiens) (UniProt Q8TD19); settings: at 0.1 µM
T4 sequence (whole entry): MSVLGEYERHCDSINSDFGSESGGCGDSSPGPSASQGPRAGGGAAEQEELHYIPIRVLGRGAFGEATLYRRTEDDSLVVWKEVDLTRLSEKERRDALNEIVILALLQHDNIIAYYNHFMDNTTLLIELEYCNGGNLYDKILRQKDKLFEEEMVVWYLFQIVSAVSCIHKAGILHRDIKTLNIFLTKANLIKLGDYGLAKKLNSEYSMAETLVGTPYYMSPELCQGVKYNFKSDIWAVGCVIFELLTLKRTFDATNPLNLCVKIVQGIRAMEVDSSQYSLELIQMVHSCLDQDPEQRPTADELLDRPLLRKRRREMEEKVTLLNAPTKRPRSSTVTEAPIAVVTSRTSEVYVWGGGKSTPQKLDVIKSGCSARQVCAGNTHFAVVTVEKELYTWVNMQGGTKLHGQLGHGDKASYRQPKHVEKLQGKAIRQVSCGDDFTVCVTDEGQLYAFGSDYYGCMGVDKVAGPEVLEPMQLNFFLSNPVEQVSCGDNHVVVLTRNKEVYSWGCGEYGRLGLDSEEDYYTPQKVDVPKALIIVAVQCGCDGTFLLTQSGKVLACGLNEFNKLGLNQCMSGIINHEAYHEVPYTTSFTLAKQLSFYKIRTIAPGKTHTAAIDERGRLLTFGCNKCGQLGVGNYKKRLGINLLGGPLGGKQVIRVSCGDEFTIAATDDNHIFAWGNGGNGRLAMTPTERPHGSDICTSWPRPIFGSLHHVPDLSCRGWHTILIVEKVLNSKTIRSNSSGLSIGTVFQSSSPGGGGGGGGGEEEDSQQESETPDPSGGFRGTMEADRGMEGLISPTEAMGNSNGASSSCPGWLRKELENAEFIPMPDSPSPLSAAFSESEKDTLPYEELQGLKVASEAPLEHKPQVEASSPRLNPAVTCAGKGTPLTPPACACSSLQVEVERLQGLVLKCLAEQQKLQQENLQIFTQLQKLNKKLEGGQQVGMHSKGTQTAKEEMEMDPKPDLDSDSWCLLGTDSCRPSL

[11] = target: T4, Serine/threonine-protein kinase Nek9 (Homo sapiens); settings: at 1 µM
[12] = target: Serine/threonine-protein kinase PLK1 (Homo sapiens) (UniProt P53350); settings: at 0.1 µM
Serine/threonine-protein kinase PLK1 (Homo sapiens), sequence (P53350 whole entry): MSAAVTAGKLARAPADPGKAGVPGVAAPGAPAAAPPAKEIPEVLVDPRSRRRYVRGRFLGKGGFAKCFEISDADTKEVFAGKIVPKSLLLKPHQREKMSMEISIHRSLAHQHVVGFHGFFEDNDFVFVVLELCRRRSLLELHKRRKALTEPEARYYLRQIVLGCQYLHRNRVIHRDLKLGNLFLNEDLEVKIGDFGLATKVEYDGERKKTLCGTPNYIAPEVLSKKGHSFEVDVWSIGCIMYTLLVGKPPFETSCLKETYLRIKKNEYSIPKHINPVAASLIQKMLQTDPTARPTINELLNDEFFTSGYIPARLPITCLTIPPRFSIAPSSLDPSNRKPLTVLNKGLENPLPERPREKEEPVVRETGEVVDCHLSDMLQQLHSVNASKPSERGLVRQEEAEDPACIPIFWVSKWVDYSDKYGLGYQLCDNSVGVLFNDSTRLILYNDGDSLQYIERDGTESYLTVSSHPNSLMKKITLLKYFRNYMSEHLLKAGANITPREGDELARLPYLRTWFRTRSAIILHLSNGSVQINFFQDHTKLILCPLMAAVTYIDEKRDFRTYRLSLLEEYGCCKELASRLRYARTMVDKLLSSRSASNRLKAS

[13] = target: Serine/threonine-protein kinase PLK1 (Homo sapiens) (UniProt P53350); settings: at 1 µM
[14] = target: T5, Dual specificity protein kinase TTK (Homo sapiens) (UniProt P33981); settings: at 0.1 µM
T5 sequence (whole entry): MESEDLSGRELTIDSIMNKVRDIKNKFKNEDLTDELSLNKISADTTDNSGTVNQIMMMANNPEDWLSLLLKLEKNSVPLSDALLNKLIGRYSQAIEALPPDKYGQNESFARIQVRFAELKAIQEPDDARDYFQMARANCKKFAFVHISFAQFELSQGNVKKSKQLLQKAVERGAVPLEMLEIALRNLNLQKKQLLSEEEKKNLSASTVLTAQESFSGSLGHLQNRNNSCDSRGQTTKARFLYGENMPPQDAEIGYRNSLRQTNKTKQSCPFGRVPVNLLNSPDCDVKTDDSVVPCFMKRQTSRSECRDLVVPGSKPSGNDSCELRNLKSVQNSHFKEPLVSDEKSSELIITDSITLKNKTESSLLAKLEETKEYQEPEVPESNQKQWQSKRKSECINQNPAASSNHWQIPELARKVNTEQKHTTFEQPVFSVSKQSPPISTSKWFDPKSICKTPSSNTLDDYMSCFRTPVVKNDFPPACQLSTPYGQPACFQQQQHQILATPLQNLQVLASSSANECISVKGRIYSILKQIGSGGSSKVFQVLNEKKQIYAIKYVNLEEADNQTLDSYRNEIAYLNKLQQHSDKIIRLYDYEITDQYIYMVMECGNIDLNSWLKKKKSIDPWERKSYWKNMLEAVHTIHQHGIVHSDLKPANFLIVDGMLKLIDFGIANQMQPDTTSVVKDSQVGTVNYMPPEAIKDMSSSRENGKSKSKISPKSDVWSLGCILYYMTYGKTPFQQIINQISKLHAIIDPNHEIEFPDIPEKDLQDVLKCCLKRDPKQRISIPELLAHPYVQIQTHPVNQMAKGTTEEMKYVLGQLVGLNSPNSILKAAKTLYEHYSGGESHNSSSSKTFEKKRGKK

[15] = system: T6, Receptor-type tyrosine-protein kinase FLT3 (Homo sapiens), P36888 [D835Y]; settings: at 1 µM
T6 sequence (whole entry): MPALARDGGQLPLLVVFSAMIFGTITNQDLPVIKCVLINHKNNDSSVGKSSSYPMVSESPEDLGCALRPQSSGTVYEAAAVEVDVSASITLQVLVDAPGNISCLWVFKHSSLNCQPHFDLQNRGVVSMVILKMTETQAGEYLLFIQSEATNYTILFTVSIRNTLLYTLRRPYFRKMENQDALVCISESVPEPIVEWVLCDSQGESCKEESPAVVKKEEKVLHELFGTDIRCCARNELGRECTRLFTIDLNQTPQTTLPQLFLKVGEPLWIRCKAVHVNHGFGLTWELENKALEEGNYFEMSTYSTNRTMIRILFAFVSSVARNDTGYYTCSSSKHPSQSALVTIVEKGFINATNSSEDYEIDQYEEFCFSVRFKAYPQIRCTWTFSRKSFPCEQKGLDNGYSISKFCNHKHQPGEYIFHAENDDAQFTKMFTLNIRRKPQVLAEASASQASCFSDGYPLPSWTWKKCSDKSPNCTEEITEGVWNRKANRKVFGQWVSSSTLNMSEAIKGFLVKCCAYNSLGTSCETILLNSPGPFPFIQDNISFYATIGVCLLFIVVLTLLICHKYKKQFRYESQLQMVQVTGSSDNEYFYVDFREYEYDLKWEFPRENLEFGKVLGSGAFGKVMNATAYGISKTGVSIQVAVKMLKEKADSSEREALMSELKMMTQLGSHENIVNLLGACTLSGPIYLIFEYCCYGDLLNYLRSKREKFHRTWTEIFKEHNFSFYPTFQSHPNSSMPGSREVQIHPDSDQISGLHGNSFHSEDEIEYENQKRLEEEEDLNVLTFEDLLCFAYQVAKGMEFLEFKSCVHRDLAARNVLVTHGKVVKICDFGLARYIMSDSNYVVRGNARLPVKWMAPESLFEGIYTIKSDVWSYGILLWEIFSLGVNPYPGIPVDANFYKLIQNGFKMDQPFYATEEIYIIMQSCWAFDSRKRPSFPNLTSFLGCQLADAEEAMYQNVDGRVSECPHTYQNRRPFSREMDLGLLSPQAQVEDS

[16] = target: Vascular endothelial growth factor receptor 3 (Homo sapiens) (UniProt P35916); settings: at 0.1 µM
Vascular endothelial growth factor receptor 3 (Homo sapiens), sequence (P35916 whole entry): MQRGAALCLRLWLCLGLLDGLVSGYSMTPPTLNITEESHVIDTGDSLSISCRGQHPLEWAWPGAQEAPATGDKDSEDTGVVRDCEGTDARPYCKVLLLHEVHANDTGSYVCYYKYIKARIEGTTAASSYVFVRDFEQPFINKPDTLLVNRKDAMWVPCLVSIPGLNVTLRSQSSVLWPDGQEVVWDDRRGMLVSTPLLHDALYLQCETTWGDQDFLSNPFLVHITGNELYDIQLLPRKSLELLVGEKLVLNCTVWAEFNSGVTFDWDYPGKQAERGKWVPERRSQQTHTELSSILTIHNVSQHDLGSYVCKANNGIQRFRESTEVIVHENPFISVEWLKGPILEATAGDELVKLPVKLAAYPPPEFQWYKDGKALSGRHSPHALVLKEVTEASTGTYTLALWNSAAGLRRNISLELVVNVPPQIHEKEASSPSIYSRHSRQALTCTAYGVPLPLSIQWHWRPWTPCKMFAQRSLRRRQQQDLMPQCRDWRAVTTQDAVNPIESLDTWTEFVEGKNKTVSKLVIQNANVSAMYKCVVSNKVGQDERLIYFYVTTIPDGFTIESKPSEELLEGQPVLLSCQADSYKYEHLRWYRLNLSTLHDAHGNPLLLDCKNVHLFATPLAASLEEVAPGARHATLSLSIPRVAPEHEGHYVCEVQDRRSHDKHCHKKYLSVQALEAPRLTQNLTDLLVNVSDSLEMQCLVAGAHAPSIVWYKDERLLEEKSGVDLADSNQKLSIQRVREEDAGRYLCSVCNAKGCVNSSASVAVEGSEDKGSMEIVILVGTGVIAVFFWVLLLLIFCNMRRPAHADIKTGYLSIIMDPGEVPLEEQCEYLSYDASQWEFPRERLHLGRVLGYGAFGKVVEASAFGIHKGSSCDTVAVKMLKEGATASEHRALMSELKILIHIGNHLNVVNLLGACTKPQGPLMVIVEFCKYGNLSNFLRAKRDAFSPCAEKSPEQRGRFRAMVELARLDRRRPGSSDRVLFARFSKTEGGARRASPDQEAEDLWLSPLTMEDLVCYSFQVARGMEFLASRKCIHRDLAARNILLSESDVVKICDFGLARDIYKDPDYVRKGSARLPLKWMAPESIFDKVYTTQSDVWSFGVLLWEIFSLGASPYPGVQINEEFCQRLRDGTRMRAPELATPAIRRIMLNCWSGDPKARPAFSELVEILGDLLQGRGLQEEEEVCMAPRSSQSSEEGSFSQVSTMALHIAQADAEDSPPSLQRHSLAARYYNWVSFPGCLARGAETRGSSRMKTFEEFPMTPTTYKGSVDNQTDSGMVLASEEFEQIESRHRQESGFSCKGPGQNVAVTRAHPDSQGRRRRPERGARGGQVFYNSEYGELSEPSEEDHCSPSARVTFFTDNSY

[17] = target: Vascular endothelial growth factor receptor 3 (Homo sapiens) (UniProt P35916); settings: at 1 µM
[18] = target: Macrophage colony-stimulating factor 1 receptor (Homo sapiens) (UniProt P07333); settings: at 0.1 µM
Macrophage colony-stimulating factor 1 receptor (Homo sapiens), sequence (P07333 whole entry): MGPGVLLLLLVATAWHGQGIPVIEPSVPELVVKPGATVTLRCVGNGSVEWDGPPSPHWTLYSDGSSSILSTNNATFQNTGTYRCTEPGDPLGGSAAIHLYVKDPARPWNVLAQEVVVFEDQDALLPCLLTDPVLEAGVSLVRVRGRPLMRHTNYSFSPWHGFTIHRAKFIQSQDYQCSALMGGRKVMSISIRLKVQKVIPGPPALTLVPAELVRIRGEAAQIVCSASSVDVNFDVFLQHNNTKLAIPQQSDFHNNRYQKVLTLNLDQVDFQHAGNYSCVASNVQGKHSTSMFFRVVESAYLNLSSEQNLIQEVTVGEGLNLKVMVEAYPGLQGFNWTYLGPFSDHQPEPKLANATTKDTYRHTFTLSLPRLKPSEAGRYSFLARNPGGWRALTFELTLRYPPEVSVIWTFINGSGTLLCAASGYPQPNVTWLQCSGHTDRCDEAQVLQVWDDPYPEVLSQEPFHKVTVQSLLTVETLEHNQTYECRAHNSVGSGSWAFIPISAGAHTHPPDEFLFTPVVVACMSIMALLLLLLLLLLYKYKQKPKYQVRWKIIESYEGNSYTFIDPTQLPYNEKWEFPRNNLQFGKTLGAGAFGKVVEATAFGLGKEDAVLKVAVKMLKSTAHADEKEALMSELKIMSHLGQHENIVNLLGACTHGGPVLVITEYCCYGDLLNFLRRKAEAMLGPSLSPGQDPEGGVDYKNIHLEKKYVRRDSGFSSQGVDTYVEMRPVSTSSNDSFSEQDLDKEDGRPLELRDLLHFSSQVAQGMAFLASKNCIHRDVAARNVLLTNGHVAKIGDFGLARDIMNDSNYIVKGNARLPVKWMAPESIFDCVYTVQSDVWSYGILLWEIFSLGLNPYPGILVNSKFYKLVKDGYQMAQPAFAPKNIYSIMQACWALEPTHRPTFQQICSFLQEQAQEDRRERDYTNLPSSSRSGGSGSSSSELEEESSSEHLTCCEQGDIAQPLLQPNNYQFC

[19] = target: Macrophage colony-stimulating factor 1 receptor (Homo sapiens) (UniProt P07333); settings: at 1 µM
[20] = target: Tyrosine-protein kinase Fyn (Homo sapiens) (UniProt P06241); settings: at 0.1 µM
Tyrosine-protein kinase Fyn (Homo sapiens), sequence (P06241 2-537 limits assumed): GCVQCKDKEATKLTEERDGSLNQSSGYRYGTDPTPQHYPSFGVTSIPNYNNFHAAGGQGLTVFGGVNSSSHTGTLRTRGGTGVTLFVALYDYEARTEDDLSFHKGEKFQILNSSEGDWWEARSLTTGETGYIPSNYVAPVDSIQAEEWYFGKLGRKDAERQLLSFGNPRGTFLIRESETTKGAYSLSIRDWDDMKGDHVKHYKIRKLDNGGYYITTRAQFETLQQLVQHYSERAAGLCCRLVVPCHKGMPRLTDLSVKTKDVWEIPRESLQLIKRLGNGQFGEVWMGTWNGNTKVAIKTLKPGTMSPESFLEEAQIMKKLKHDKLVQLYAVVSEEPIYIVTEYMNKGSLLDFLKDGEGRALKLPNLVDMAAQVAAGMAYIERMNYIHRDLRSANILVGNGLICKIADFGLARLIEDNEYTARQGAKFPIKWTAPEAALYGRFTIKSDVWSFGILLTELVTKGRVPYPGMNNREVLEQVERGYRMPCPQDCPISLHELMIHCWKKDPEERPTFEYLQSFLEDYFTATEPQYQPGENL

| SMILES | inhibition [1] [%] | inhibition [2] [%] | inhibition [3] [%] | inhibition [4] [%] | inhibition [5] [%] | inhibition [6] [%] | inhibition [7] [%] | inhibition [8] [%] | inhibition [9] [%] | inhibition [10] [%] | inhibition [11] [%] | inhibition [12] [%] | inhibition [13] [%] | inhibition [14] [%] | inhibition [15] [%] | inhibition [16] [%] | inhibition [17] [%] | inhibition [18] [%] | inhibition [19] [%] | inhibition [20] [%] |
| --- | --- | --- | --- | --- | --- | --- | --- | --- | --- | --- | --- | --- | --- | --- | --- | --- | --- | --- | --- | --- |
| N#Cc1c(NC(=O)c2ccc(F)cc2)sc2c1CCCC2 | 3.72 | 9.69 | 3.09 | 2.18 | 1.31 | 2.27 | 2.25 | 2.7 | 2.46 | 3.12 | 0.67 | 4.32 | 2.6 | 4.36 | 2.85 | 0.08 | -0.81 | 0.56 | -0.85 | -0.49 |
| NS(=O)(=O)c1ccc(Nc2ncc(-c3ccccc3)o2)cc1 | 5.67 | 2.41 | 5.75 | 4.32 | 4.17 | 2.71 | 1.65 | 2.06 | 2.65 | 3.91 | 5.13 | 1.46 | 3.33 | 6.13 | 21.6 | 3.67 | 9.2 | 6.69 | 32.5 | 1.12 |
| COc1cc(Nc2nccc(Nc3ccc4c(C)n[nH]c4c3)n2)cc(OC)c1OC | 12.9 | 1.89 | 7.77 | 0.97 | 0.41 | -1.67 | -0.68 | 3.64 | 2.17 | 0.16 | 5.56 | 2.28 | 4.34 | 2.57 | 87.2 | 78.8 | 106 | 79.3 | 94.1 | 44.9 |
